Assay results reported in PubChem BioAssay (EPA / NIEHS).
Active and inactive are the calls of the source. The calls were made as follows: active = hit-call score of the fitted dose curve at least 0.9, where 1 is the maximum; inactive = score below 0.9.

Experiments:
Details in all cases: mRNA level, 48 h; actives raise or lower the signal
[1] = read-out: matrix metalloproteinase-10 (MMP10), MMP10 (gene 4319); experiment: LTEA_HepaRG_MMP10: Life Technologies and Expression Analysis (LTEA) Assay for matrix metalloproteinase-10 (MMP10) using HepaRG (AID 2283517)
Method in brief: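 HepaRG, collagen I, ~100,000 cells/well; serum-free induction medium; 48 h exposure, duplicate, 8-pt half-log to 100 uM, 0.5% DMSO. Readout: TaqMan qRT-PCR, normalized to ACTB/GAPDH/POLR2A; bidirectional fit vs DMSO.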

MYC, MYC (gene 4609) = experiment: LTEA_HepaRG_MYC: Life Technologies and Expression Analysis (LTEA) Assay for MYC using HepaRG (AID 2283518)
Method in brief: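 MYC transcript changes, up or down relative to 0.5% DMSO, from TaqMan qRT-PCR normalized to three housekeeping genes. Human HepaRG cultures received chemicals for 48 h at eight half-log concentrations up to 100 uM, in duplicate.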

[2] = read-out: matrix metalloproteinase-3 (MMP3), MMP3 (gene 4314); experiment: LTEA_HepaRG_MMP3: Life Technologies and Expression Analysis (LTEA) Assay for matrix metalloproteinase-3 (MMP3) using HepaRG (AID 2283519)
Method in brief: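 Differentiated human HepaRG cells, plated 48 h on collagen I, were exposed in duplicate for 48 h in serum-free induction medium to eight half-log concentrations up to 100 uM in 0.5% DMSO. MMP3 mRNA was quantified by TaqMan qRT-PCR, normalised to ACTB, GAPDH and POLR2A.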

[3] = read-out: Paternally Expressed 10 (PEG10), PEG10 (gene 23089); experiment: LTEA_HepaRG_PEG10: Life Technologies and Expression Analysis (LTEA) Assay for Paternally Expressed 10 (PEG10) using HepaRG (AID 2283520)
Method in brief: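 HepaRG, 48 h post-plating → serum-free induction medium → 48 h chemical exposure (duplicate, 8-pt, max 100 uM, half-log, 0.5% DMSO) → lysis in RLT → TaqMan qRT-PCR for PEG10, ACTB/GAPDH/POLR2A normalisation.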

[4] = read-out: Protein phosphatase 2A (PPP2R4), PTPA (gene 5524); experiment: LTEA_HepaRG_PPP2R4: Life Technologies and Expression Analysis (LTEA) Assay for Protein phosphatase 2A (PPP2R4) using HepaRG (AID 2283522)
Method in brief: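 Readout is PPP2R4 transcript level by microfluidic qRT-PCR after 48 h chemical treatment of human HepaRG liver cells. Concentrations spanned 100 uM downward in half-log steps; gain or loss of signal was fitted relative to DMSO.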

[5] = read-out: Phosphatase and tensin (PTEN), PTEN (gene 5728); experiment: LTEA_HepaRG_PTEN: Life Technologies and Expression Analysis (LTEA) Assay for Phosphatase and tensin (PTEN) using HepaRG (AID 2283523)
Method in brief: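 Differentiated human HepaRG cells, plated 48 h then switched to serum-free induction medium, were exposed in duplicate for 48 h to eight half-log concentrations up to 100 uM in 0.5% DMSO. PTEN mRNA measured by TaqMan qRT-PCR, normalized to ACTB/GAPDH/POLR2A, bidirectional fit versus DMSO.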

[6] = read-out: solute carrier (SLC22A1), SLC22A1 (gene 6580); experiment: LTEA_HepaRG_SLC22A1: Life Technologies and Expression Analysis (LTEA) Assay for solute carrier (SLC22A1) using HepaRG (AID 2283524)
Method in brief: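 Human HepaRG cells were plated 48 h, switched to serum-free induction medium, then exposed in duplicate for 48 h to 8-point half-log series from 100 uM in 0.5% DMSO. SLC22A1 mRNA measured by qRT-PCR, normalized to ACTB/GAPDH/POLR2A, fitted bidirectionally versus DMSO.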

[7] = read-out: Pyruvate Dehydrogenase Kinase 4 (PDK4), PDK4 (gene 5166); experiment: LTEA_HepaRG_PDK4: Life Technologies and Expression Analysis (LTEA) Assay for Pyruvate Dehydrogenase Kinase 4 (PDK4) using HepaRG (AID 2283525)
Method in brief: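 Differentiated human HepaRG cells, pre-cultured 48 h, were exposed in duplicate for 48 h in serum-free induction medium to eight half-log concentrations up to 100 uM in 0.5% DMSO. PDK4 mRNA was quantified by qRT-PCR, normalized to ACTB, GAPDH and POLR2A, bidirectional fitting versus DMSO.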

[8] = read-out: NAD(P)H dehydrogenase [quinone] 1 (NQO1), NQO1 (gene 1728); experiment: LTEA_HepaRG_NQO1: Life Technologies and Expression Analysis (LTEA) Assay for NAD(P)H dehydrogenase [quinone] 1 (NQO1) using HepaRG (AID 2283526)
Method in brief: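 HepaRG, 48 h post-plating → serum-free induction medium → test chemical 48 h (duplicate, 100 uM top, half-log x8, 0.5% DMSO) → RNA isolation → qRT-PCR, ACTB/GAPDH/POLR2A normalization; bidirectional curve fit vs DMSO baseline.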

[9] = read-out: Nuclear factor NF-kappa-B p105 subunit (Homo sapiens) (UniProt P19838); experiment: LTEA_HepaRG_NFKB1: Life Technologies and Expression Analysis (LTEA) Assay for Nuclear Factor Kappa B Subunit 1 (NFKB1) using HepaRG (AID 2283521)
Method in brief: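 Differentiated human HepaRG cells in serum-free induction medium with 0.5% DMSO were exposed for 48 h to eight half-log concentrations, top 100 uM, in duplicate. NFKB1 mRNA measured by Fluidigm TaqMan qRT-PCR, normalised to ACTB, GAPDH and POLR2A; bidirectional fit versus DMSO.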

Measured: AC50

Nuclear factor NF-kappa-B p105 subunit (Homo sapiens), sequence (P19838 whole entry, looked up): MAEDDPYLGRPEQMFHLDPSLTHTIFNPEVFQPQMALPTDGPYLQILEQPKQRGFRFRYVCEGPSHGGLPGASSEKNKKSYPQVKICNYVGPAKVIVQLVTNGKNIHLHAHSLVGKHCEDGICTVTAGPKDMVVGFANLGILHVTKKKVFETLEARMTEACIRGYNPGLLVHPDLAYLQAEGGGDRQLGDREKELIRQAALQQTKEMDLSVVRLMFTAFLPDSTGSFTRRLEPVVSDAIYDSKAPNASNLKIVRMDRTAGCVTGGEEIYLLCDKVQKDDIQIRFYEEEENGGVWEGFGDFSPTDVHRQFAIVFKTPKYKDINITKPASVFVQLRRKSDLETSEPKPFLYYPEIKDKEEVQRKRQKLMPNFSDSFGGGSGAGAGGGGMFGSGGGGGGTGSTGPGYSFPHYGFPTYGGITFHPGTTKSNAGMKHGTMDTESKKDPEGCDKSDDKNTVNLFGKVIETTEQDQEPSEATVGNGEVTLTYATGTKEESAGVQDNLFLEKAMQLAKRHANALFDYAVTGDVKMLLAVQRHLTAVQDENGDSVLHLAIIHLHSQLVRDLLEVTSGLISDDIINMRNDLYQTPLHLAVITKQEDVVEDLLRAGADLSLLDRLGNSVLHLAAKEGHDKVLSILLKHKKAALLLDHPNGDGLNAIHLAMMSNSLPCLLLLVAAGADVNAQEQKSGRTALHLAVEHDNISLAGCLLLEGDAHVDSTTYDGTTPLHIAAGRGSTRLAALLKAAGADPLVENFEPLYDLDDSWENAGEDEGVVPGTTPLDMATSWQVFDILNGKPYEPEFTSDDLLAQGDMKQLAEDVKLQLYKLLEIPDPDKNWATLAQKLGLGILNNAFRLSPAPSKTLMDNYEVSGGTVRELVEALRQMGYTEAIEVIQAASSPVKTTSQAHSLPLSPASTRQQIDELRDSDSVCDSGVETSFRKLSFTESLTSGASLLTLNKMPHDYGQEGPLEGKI

COc1ccc(S(=O)(=O)N2C(=O)[C@@](c3ccccc3OC)(N3C[C@H](O)C[C@H]3C(=O)N(C)C)c3cc(Cl)ccc32)c(OC)c1
active: [1] 50 µM | MYC, MYC (gene 4609) 76.5 µM | [2] 50 µM | [3] 21.5 µM | [4] 32.4 µM | [5] 16.8 µM | [6] 20.5 µM | [7] 13.9 µM | [8] 29.5 µM

Nc1ccc2c(c1)C(=O)c1ccccc1C2=O
active: MYC, MYC (gene 4609) 12.3 µM | [3] 15.5 µM | [6] 7.06 µM | [7] 13.2 µM
not listed: [4]
inactive: all other assays above

c1cc(-c2ccncc2)ccn1
active: [2] 17.6 µM
not listed: MYC, MYC (gene 4609) | [8]
inactive: all other assays above

COc1cc(C=O)ccc1O
not listed: MYC, MYC (gene 4609) | [8]
inactive: all other assays above

CCCCOC(=O)CCCCCCCCC(=O)OCCCC
not listed: MYC, MYC (gene 4609) | [8]
inactive: all other assays above

CCOC(=O)CCC(=O)OCC
active: [5] 81.2 µM
not listed: [8] | [9]
inactive: all other assays above

CN1CCCC1=O
not listed: [8] | [9]
inactive: all other assays above

Cc1cccc(Nc2cc(Cl)nc(SCC(=O)O)n2)c1C
not listed: MYC, MYC (gene 4609) | [7] | [8]
inactive: all other assays above

CCCCCCC(=O)OCC
not listed: MYC, MYC (gene 4609) | [8]
inactive: all other assays above

Clc1cc(Cl)c(Cl)cc1Cl
not listed: MYC, MYC (gene 4609) | [8]
inactive: all other assays above

COc1ccc2c(c1)c(CC(=O)O)c(C)n2C(=O)c1ccc(Cl)cc1
not listed: [9]
inactive: all other assays above

COCCOC[C@H](CC1(C(=O)NC2CCC(C(=O)O)CC2)CCCC1)C(=O)Oc1ccc2c(c1)CCC2 (some centres not stated)
not listed: [9]
inactive: all other assays above

Nc1ccccc1N
active: [2] 81.8 µM | [3] 64.8 µM | [4] 77.5 µM | [5] 67.4 µM | [6] 62.4 µM | [7] 81.8 µM
inactive: [1] | [9]

O=[N+]([O-])C(CO)(CO)CO
not listed: MYC, MYC (gene 4609) | [8]
inactive: all other assays above

NCC1(Cc2noc(=O)[nH]2)CCCCC1
not listed: MYC, MYC (gene 4609) | [8]
inactive: all other assays above

CC(=O)OC/C=C(\C)CCC=C(C)C
not listed: [9]
inactive: all other assays above

CC1(C)NC(=O)NC1=O
not listed: MYC, MYC (gene 4609) | [8]
inactive: all other assays above

CCCCCCOCCO
not listed: MYC, MYC (gene 4609) | [8]
inactive: all other assays above

C[C@]12C=CC(=O)C=C1CC[C@@H]1[C@@H]2C(=O)C[C@@]2(C)[C@H]1CC[C@]2(O)C(=O)CO
not listed: MYC, MYC (gene 4609)
inactive: all other assays above

O=C(O)CCCCC(=O)O
not listed: MYC, MYC (gene 4609)
inactive: all other assays above

Cc1oc(-c2ccccc2)nc1CCOc1cccc2c1ccn2CCC(=O)O
active: [1] 82.1 µM | [6] 79.6 µM | [7] 1.1 µM
not listed: MYC, MYC (gene 4609)
inactive: all other assays above

Cc1c(C(=O)O)c(O)cc2c1C(=O)c1c(O)c([C@@H]3O[C@H](CO)[C@@H](O)[C@H](O)[C@H]3O)c(O)c(O)c1C2=O
not listed: MYC, MYC (gene 4609) | [9]
inactive: all other assays above

CC=Cc1ccc(O)c(OC)c1
not listed: MYC, MYC (gene 4609) | [8] | [9]
inactive: all other assays above

Oc1ccc2c(c1)OC[C@@H](N1CCC(O)(c3ccc(F)cc3)CC1)[C@H]2O
not listed: MYC, MYC (gene 4609)
inactive: all other assays above

Cc1ccc2ncccc2c1
not listed: MYC, MYC (gene 4609)
inactive: all other assays above

COCCOCCOC
active: [9] 2.8 µM | [4] 9.92 µM | [5] 0.243 µM | [8] 0.315 µM
not listed: MYC, MYC (gene 4609)
inactive: all other assays above

NS(=O)(=O)c1cc2c(cc1Cl)NCNS2(=O)=O
not listed: MYC, MYC (gene 4609) | [8] | [9]
inactive: all other assays above

CCCCCCCCCCCCCCCC
not listed: MYC, MYC (gene 4609) | [9]
inactive: all other assays above

C=CCc1ccc(O)c(OC)c1
not listed: MYC, MYC (gene 4609) | [9]
inactive: all other assays above

CCCCCCCCCCCC(=O)OC
not listed: MYC, MYC (gene 4609)
inactive: all other assays above

FC(F)(F)C(F)(F)C(F)(F)C(F)(F)C(F)(F)C(F)(F)CCI
not listed: MYC, MYC (gene 4609) | [9]
inactive: all other assays above

CCCCCC(=O)O
not listed: MYC, MYC (gene 4609)
inactive: all other assays above

Cc1cc(NC(=O)C(=O)O)cc(C)c1Oc1ccc(O)c2c1CCC2
active: [6] 9.92 µM | [7] 0.00353 µM
not listed: MYC, MYC (gene 4609) | [9]
inactive: all other assays above

CCCCCCCCCCO
not listed: MYC, MYC (gene 4609)
inactive: all other assays above

Nc1ccc(S(=O)(=O)c2ccc(N)cc2)cc1
active: [9] 0.353 µM
not listed: MYC, MYC (gene 4609)
inactive: all other assays above

NC(=O)Cn1c(=O)cc(CCN2CCN(c3nccc4sccc34)CC2)c2ccc(F)cc21
active: [3] 50 µM
not listed: MYC, MYC (gene 4609)
inactive: all other assays above

CCCCCCCCCCCCCO
not listed: MYC, MYC (gene 4609) | [9]
inactive: all other assays above

Cc1ccc(Cl)cc1
inactive: [1] | [2] | [3] | [4] | [6] | [7]

Cc1nc(-c2ccc3c(c2)CCN(CCC2CCC(NC(=O)/C=C/c4ccc(F)cc4)CC2)CC3)no1 (configuration not stated)
not listed: MYC, MYC (gene 4609)
inactive: all other assays above

CCc1c(C(=O)NN2CCCCC2)nn(-c2ccc(Cl)cc2Cl)c1-c1ccc(Br)cc1
inactive: [4] | [5]
active: [1] 33.2 µM | [3] 29.3 µM | [9] 74.8 µM | [6] 40.4 µM | [7] 22.1 µM | [8] 80.1 µM

CCCCCCCC=O
not listed: MYC, MYC (gene 4609)
inactive: all other assays above

CCCCc1ccc2c(n1)[C@@H](c1ccc(OC)cc1C[C@H](C)C(=O)O)[C@H](C(=O)O)[C@H]2c1ccc2c(c1)OCO2
not listed: MYC, MYC (gene 4609) | [8] | [9]
inactive: all other assays above

CNC(=O)[C@H]1O[C@@H](n2cnc3c(NCc4cc(Cl)ccc4OCc4cc(C)no4)ncnc32)[C@H](O)[C@@H]1N
not listed: MYC, MYC (gene 4609)
inactive: all other assays above

O=c1[nH]cc(F)c(=O)[nH]1
active: [4] 51 µM | [6] 51 µM | [7] 76 µM
inactive: [1] | [2] | [3] | [5]

CNCc1cc(F)ccc1Oc1ccc(Cl)c(Cl)c1
inactive: [5] | [7] | [8]
active: [1] 91.2 µM | [2] 50 µM | [3] 0.689 µM | [9] 86.3 µM | [4] 50 µM | [6] 86.5 µM

CCCCCCCCCCC
not listed: MYC, MYC (gene 4609)
inactive: all other assays above
